# Measured values as given in PubChem BioAssay (NCI).
# About 79,000 compounds went through this panel and 15% of them were active in at least one assay; those are over-represented in the sample as a whole. Values without a mark were called inactive. Calls of active or inactive are those of the source. No stated cut-off is given here; in the data, active means growth inhibition above about 70%; inactive means the rest.
# Experiments:
# [1] = NCI Yeast Anticancer Drug Screen. Data for the rad50 strain (AID 155);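 further: 0% = growth of vehicle-only cultures of the same strain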; settings: S. cerevisiae rad50 strain growth inhibition, stronger effect = higher value
# Procedure, shortened: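 Inhibition values express reduced yeast growth in compound-treated cultures relative to vehicle-treated controls.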
# [2] = NCI Yeast Anticancer Drug Screen. Data for the mec2-1 strain (AID 157); settings: S. cerevisiae mec2-1 strain, stronger effect = higher value
# Procedure, shortened: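 mec2-1 yeast strain, carrying an alteration in DNA damage repair or cell cycle control, was exposed to compounds; growth inhibition was measured relative to vehicle-treated controls.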
# [3] = NCI Yeast Anticancer Drug Screen. Data for the sgs1 mgt1 strain (AID 161);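 further: 0% = growth of cultures given vehicle only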; settings: S. cerevisiae sgs1 mgt1 strain, stronger effect = higher value
# Procedure, shortened: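 Percent growth inhibition was derived by comparing compound-exposed mutant yeast with vehicle-exposed cultures. The strain carries alterations in DNA damage repair.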
# [4] = NCI Yeast Anticancer Drug Screen. Data for the cln2 rad14 strain (AID 165);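 further: 0% = growth equal to vehicle treated cultures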; settings: S. cerevisiae cln2 rad14 strain, stronger effect = higher value
# Procedure, shortened: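 Yeast carrying cln2 and rad14 alterations (cell cycle control and DNA damage repair) were exposed to compounds. Growth inhibition was measured against vehicle-treated controls.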
# [5] = NCI Yeast Anticancer Drug Screen. Data for the bub3 strain (AID 167); settings: S. cerevisiae bub3 mutant strain, stronger effect = higher value
# Procedure, shortened: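 Steps: expose the mutant yeast strain to compound; grow alongside vehicle-treated cultures; measure growth; express inhibition against the vehicle cultures.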
# [6] = NCI Yeast Anticancer Drug Screen. Data for the mlh1 rad18 strain (AID 175); settings: S. cerevisiae mlh1 rad18 strain growth inhibition, stronger effect = higher value
# Procedure, shortened: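 Growth inhibition of the yeast strain was measured after compound exposure and expressed relative to vehicle-treated controls. The strain carries defined defects in DNA damage repair.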
# [7] = at 5.0 µM (retest, dose inferred, filed as 0.5)
# [8] = at 50.0 µM (retest, dose inferred, filed as 5.0)
SMILES,"growth inhibition [1, 7]","growth inhibition [1, 8]",growth inhibition ([1]; at 50.0 µM),"growth inhibition [2, 7]","growth inhibition [2, 8]",growth inhibition ([2]; at 50.0 µM),"growth inhibition [3, 7]","growth inhibition [3, 8]",growth inhibition ([3]; at 50.0 µM),"growth inhibition [4, 7]","growth inhibition [4, 8]",growth inhibition ([4]; at 50.0 µM),"growth inhibition [5, 7]","growth inhibition [5, 8]",growth inhibition ([5]; at 50.0 µM),"growth inhibition [6, 7]","growth inhibition [6, 8]",growth inhibition ([6]; at 50.0 µM)
CC(=O)SC(SC(C)=O)SC(C)=O,11%,93% (active),93.9% (active),0%,98% (active),93.1% (active),15%,94% (active),93.1% (active),20%,97% (active),89.6% (active),29%,99% (active),92% (active),16%,99% (active),90.5% (active)
COC(=O)CCCC(=O)NC1=C(Nc2ccccc2)C(=O)c2ccccc2C1=O,27%,72% (active),45.5%,15%,41%,14.5%,22%,50%,52.2%,15%,24%,38.6%,33%,67%,61%,23%,60%,16.3%
NC(=S)N/N=C/c1ccc([N+](=O)[O-])o1,11%,27%,66%,3%,14%,43.7%,4%,24%,65.2%,-3%,2%,13.7%,10%,45%,24.2%,13%,43%,75.3% (active)
CN(C)CCCCCNc1c2ccccc2nc2cccc([N+](=O)[O-])c12,73% (active),95% (active),90% (active),52%,97% (active),91.2% (active),29%,33%,89.2% (active),37%,62%,92.3% (active),23%,47%,89% (active),78% (active),96% (active),87.7% (active)
CCOC(=O)c1nc(SC)sc1NC(=O)c1ccccc1Cl,1%,1%,19.4%,-5%,-5%,-15.6%,4%,4%,77.8% (active),-13%,-13%,27.8%,-14%,-14%,30.4%,-5%,-5%,-8.2%
NC(=S)N1N=C2c3ccccc3CCC[C@H]2[C@@H]1c1ccccc1,23%,34%,73.2% (active),16%,27%,70.1% (active),21%,43%,77.1% (active),12%,13%,63.9%,25%,47%,74.2% (active),17%,48%,69.5%
C=CS(=O)(=O)c1ccc(Cl)cc1,-116%,97% (active),99.7% (active),-19%,98% (active),99.7% (active),-23%,98% (active),99.2% (active),-42%,98% (active),99.1% (active),-34%,98% (active),99.4% (active),-73%,97% (active),99% (active)
COC(=O)C1(Cc2ccccc2)Cc2c(C)ccc(C)c2C1=O (configuration not stated),-4%,12%,43.1%,-3%,16%,19.2%,13%,42%,61.6%,-1%,2%,39.2%,28%,62%,64.2%,-2%,13%,70.2% (active)
O=C(O)CSc1cc2c3ccccc3sc2c2ccccc12,16%,96% (active),96.3% (active),14%,97% (active),97.8% (active),11%,97% (active),98.5% (active),4%,96% (active),93.8% (active),8%,94% (active),79.7% (active),12%,97% (active),98.1% (active)
O=C(CCCSCCCC(=O)NNc1ccccc1)NNc1ccccc1,31%,88% (active),96.2% (active),16%,95% (active),40.7%,30%,94% (active),87.4% (active),21%,92% (active),86.7% (active),45%,98% (active),96.5% (active),54%,98% (active),97.8% (active)
COc1cccc2c1C(=O)c1c(O)c3c(c(O)c1C2=O)C[C@@](O)(C(=O)CO)C[C@@H]3OC1CC(N)CC(C)O1 (some centres not stated),81% (active),98% (active),89.3% (active),24%,98% (active),90.4% (active),61%,99% (active),90.1% (active),63%,98% (active),85% (active),76% (active),99% (active),88.9% (active),69%,97% (active),92% (active)
COc1ccc(/C=C(/NC(=O)c2ccccc2)C(=O)Nc2ccccc2)cc1OC,-13%,-6%,3.3%,-7%,-12%,16.1%,-6%,-5%,-18.4%,-23%,-24%,50.5%,-6%,9%,-8.25%,-4%,-11%,29.3%
C/C(=N\NC(=S)N(C)C)c1cccnn1,95% (active),99% (active),84.8% (active),91% (active),99% (active),91.4% (active),92% (active),98% (active),87.3% (active),94% (active),95% (active),86.8% (active),95% (active),99% (active),89.5% (active),96% (active),99% (active),83.2% (active)
Cc1cc(Cl)ccc1NC(=O)CC1SC(=NC(=O)c2ccccc2Cl)NC1=O (configuration not stated),98% (active),99% (active),91% (active),99% (active),100% (active),94.2% (active),96% (active),99% (active),90.7% (active),48%,99% (active),92.4% (active),98% (active),99% (active),91.5% (active),98% (active),99% (active),92.2% (active)
O=c1c2c(F)c(F)c(F)c(F)c2sc2nccn12,15%,100% (active),89% (active),40%,100% (active),91.2% (active),2%,99% (active),84.8% (active),5%,99% (active),90.2% (active),27%,100% (active),89.5% (active),46%,99% (active),86.8% (active)
Cc1ccc(C(=O)OCCN2CCOCC2)c([N+](=O)[O-])c1OCc1ccccc1,14%,61%,73.2% (active),18%,46%,63.4%,13%,81% (active),84.7% (active),11%,28%,6.7%,11%,65%,68.5%,10%,58%,78.3% (active)
O=C1OC2(CCCC2)OC1c1ccccc1 (configuration not stated),2%,-7%,14.9%,-1%,2%,-17.6%,-2%,-7%,-9.7%,-4%,0%,72.2% (active),-5%,-4%,13.2%,-5%,-9%,-6.4%
COc1ccc(Cc2coc3ccccc3c2=O)cc1OC,-1%,12%,-0.55%,2%,10%,-2.5%,1%,18%,18.4%,0%,3%,3.8%,23%,68%,71.1% (active),-3%,12%,0.95%
Cc1cc(Br)c(NC(=O)CBr)cc1C,-1%,95% (active),42.3%,-3%,97% (active),73.3% (active),-1%,97% (active),72% (active),-2%,94% (active),46.9%,-1%,96% (active),40.5%,-2%,96% (active),81.5% (active)
